Experimental data taken from PubChem BioAssay.

System: not listed separately
Experiment: small-molecule binders of probe aInhba, primary screen, biochemical, small-molecule microarray, 635/667 nm fluorescence (AID 1148);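 note: score merges 667nm spot fluorescence with signal-to-noise for antibody binding to printed compounds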
Settings: higher = more signal

Compound | composite z-score
C=CCC(OC(C)=O)[C@@H]1[C@@H](N(Cc2ccc(-c3cccc(C(F)(F)F)c3)o2)C(=O)Cc2ccc(OC)cc2)c2cc(OCCCO)ccc2N1C(=O)Cc1ccc2ccccc2c1 (some centres undefined) | -0.238
CO[C@H]1O[C@H](CO)[C@@H](OC(=O)c2ccc(Br)cc2)[C@@H]2OC(=O)[C@H](Cc3ccccc3)C/C=C/C[C@@H](Cc3ccccc3)C(=O)O[C@@H]12 | -0.263
O=C(CS)NCCCCCCNC(=O)[C@@H]1C[C@@H]2C(=O)NCC(=O)N2[C@@H]1c1ccc(O)cc1 | -0.293
COCCOC(=O)N1C(=O)[C@@]2(c3cc(C#CCNC(N)=O)ccc31)[C@H](c1ccc(OCCO)cc1)N1[C@H](c3ccccc3)[C@H](c3ccccc3)OC(=O)[C@H]1[C@@H]2C(=O)NC[C@H](O)c1ccccc1 | 0.111
CC(C)C[C@@H]1NC(=O)CNC(=O)[C@@]23C(=O)N[C@@H](Cc4ccccc4)C2[C@H](C)[C@@]2(C)O[C@H]2C3/C=C/C/C=C\CNC1=O (some centres undefined) | -0.0494
COCCOC(=O)N1C(=O)[C@@]2(c3cc(C#CC4(O)CCCCCC4)ccc31)[C@H](c1ccc(OCCO)cc1)N1[C@H](c3ccccc3)[C@H](c3ccccc3)OC(=O)[C@H]1[C@@H]2C(=O)Nc1nc2ccccc2s1 | 0.134
COCCOC(=O)N1C(=O)[C@@]2(c3cc(C#CCC(C(=O)OC)C(=O)OC)ccc31)[C@H](C(=O)NC[C@H](O)c1ccccc1)[C@H]1C(=O)O[C@H](c3ccccc3)[C@H](c3ccccc3)N1[C@@H]2c1ccc(O)cc1 | -0.0509
C=C(C(=O)CC[C@H](OC(=O)c1ccccc1-c1ccccc1C(=O)O)c1ccccc1OCCO)C(C)C | 0.0569
C=C(C)[C@@H]1CC=C(C(O)C2C=CC3C(=O)N(c4ccccc4)C(=O)C3N2Nc2ccc(C#N)cc2)CC1 (some centres undefined) | 0.361

Molecular target: Torsin-1A (Homo sapiens) (UniProt O14656)
Sequence (O14656 whole entry, looked up): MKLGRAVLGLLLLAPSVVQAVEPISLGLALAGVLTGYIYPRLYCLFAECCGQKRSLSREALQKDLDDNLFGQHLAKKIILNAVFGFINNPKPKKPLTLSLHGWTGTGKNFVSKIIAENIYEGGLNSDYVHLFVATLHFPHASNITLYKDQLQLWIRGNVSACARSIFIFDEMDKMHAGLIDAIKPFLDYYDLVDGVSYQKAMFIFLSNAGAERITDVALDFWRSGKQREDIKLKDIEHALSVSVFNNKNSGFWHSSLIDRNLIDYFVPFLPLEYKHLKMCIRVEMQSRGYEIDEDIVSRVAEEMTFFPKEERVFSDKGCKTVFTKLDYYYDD
Experiment: torsin A binders from cell lysate, primary screen, small-molecule microarray, wild-type, 635/667 nm (AID 1149)
Settings: COS7 hTOR1A-WT lysate, 635 nm fluorescence, higher = more signal

Compound | composite z-score
COC(=O)C(CC#Cc1ccc2c(c1)[C@]1(C(=O)N2)[C@H](c2ccc(O)cc2)N2[C@H](c3ccccc3)[C@H](c3ccccc3)OC(=O)[C@H]2[C@@H]1C(=O)N1CCCCCCC1)C(=O)OC | 0.78
CC(C)=CCCC(C)=CC(O)C1C=CC2C(=O)N(c3ccccc3)C(=O)C2N1Nc1ccccc1F (centres undefined) | -0.216
CN(C)CCCCNC(=O)[C@H]1C[C@H]2C(=O)N[C@@H](CCCC[N+](C)(C)C)C(=O)N2[C@H]1c1ccc(O)cc1 | 0.278
CN(C)CCCNC(=O)[C@@H]1c2ccccc2C(=O)N(C2CCCCC2)[C@H]1c1ccc(CO)cc1 | 0.567
CC(C)CNC(=O)[C@@H]1c2ccccc2C(=O)N(C2CCCCC2)[C@H]1c1ccc(CO)cc1 | 0.146
O=C1C2C=CC(C(O)c3ccco3)N(Nc3ccccc3)C2C(=O)N1c1ccccc1 (centres undefined) | -1.16
COc1ccc([Si](C)(C)[C@@H]2[C@@H](CCn3cc([C@H](O)c4ccccc4)nn3)O[C@]3(C(=O)N(c4ccccc4)c4ccccc43)[C@H]2C)cc1 | 0.511
CCCNC(=O)[C@@]1(Sc2ccc(C)cc2)CC(=O)N(C2CCCCC2)[C@@H]1c1ccc(CO)cc1I | 0.0272
COC(=O)C(CC#Cc1ccc2c(c1)[C@]1(C(=O)N2)[C@H](C(=O)Nc2nc3ccccc3s2)[C@H]2C(=O)O[C@H](c3ccccc3)[C@H](c3ccccc3)N2[C@@H]1c1ccc(OCCO)cc1)C(=O)OC | 1.65
CC(=O)NCCCC[C@@H]1NC(=O)[C@@H]2C[C@H](C(=O)NCCCCCCN)[C@H](c3cccc(OCCO)c3)N2C1=O | 0.475
COc1ccc([Si](C)(C)[C@H]2[C@H](CCO)O[C@@]3(C(=O)N(Cc4ccc(N5C(=O)c6ccccc6Oc6ccccc65)cc4)c4ccccc43)[C@@H]2C)cc1 | -1.08
CCCCC=C[C@@H](NC(=O)c1ccccc1)c1ccccc1 | 0.128
COCCOC(=O)N1C(=O)[C@@]2(c3cc(C#CC4=CCCCC4)ccc31)[C@H](C(=O)N1CCCCCCC1)[C@H]1C(=O)O[C@H](c3ccccc3)[C@H](c3ccccc3)N1[C@@H]2c1ccc(OCCO)cc1 | 1.04
COCCOC(=O)N1C(=O)[C@@]2(c3cc(C#CCNC(N)=O)ccc31)[C@H](c1ccc(O)cc1)N1[C@H](c3ccccc3)[C@H](c3ccccc3)OC(=O)[C@H]1[C@@H]2C(=O)N1CCN(c2ncccn2)CC1 | 0.652
COCCOC(=O)N1C(=O)[C@@]2(c3cc(C#CCCO)ccc31)[C@H](c1ccccc1OCCO)N1[C@H](c3ccccc3)[C@H](c3ccccc3)OC(=O)[C@H]1[C@@H]2C(=O)N1CCCCCCC1 | 1.22
